Hit rate of the full screen: of about 2,400 compounds, about 580 (24%) were called active.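 How the source made its calls: active means activity change at or above the mean plus 3 SD of buffer wells without dofetilide, per plate; inactive means the rest.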 Only a sample is shown.
Each compound was assayed against Potassium voltage-gated channel subfamily KQT member 2 (Rattus norvegicus) (UniProt O88943) (assay: KCNQ2 potentiation in CHO cells – cell-based, FluxOR thallium flux, counter-screen for hERG block protector project, confirmation (AID 1942;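 further: normalized value minus buffer-control mean plus three SD of buffer wells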)). Conditions: FluxOR thallium flux fluorescence, at 10 µM, hits give high values.
Sequence of Potassium voltage-gated channel subfamily KQT member 2 (Rattus norvegicus) (O88943 whole entry, looked up): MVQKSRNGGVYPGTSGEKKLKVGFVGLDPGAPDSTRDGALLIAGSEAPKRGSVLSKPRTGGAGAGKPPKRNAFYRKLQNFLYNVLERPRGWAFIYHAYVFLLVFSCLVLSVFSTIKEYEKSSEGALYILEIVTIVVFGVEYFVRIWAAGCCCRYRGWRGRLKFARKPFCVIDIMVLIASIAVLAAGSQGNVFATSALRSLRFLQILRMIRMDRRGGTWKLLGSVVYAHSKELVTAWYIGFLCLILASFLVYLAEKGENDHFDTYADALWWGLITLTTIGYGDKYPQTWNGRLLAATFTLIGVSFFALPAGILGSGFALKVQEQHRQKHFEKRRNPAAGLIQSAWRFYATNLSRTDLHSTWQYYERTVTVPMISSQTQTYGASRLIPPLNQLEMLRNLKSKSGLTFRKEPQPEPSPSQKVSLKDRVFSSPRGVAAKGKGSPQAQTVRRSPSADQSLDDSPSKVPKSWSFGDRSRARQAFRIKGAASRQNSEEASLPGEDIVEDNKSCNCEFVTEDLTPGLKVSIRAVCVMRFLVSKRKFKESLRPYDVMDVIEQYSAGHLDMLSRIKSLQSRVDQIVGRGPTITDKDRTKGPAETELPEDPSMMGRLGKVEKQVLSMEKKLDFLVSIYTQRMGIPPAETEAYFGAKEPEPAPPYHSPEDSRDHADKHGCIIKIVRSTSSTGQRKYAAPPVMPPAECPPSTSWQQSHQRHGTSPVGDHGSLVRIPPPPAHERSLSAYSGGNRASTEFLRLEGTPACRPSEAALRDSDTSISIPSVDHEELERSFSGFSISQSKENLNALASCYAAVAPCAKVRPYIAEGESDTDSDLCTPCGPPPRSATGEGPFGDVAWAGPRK

Compound	activity change, less the hit threshold
Cn1ncc2c(NNC(=O)c3ccc(O)cc3)ncnc21	-24.5% (inactive)
COc1ccc(-c2csc(NC(=S)NC(=O)c3ccco3)n2)cc1	-0.4% (inactive)
CC(C)CCn1c(SCC(=O)NC2CC2)nc2cc(Cl)ccc2c1=O	-8.5% (inactive)
O=C(NC(=S)N1CCc2ccccc21)c1ccccc1Br	105% (active)
O=C(O)/C=C/c1cn(-c2ccccc2)nc1-c1ccc(-c2ccc([N+](=O)[O-])cc2)o1	-18% (inactive)
COC(=O)c1c(N2C(=O)CC(Sc3ncccc3C(=O)O)C2=O)sc(C)c1C (configuration not stated)	-12.9% (inactive)
NC(=O)c1ccsc1NC(=O)CS(=O)(=O)c1ccccc1	-4.3% (inactive)
COc1cccc2sc(Nc3nnc(-c4ccc(F)cc4)o3)nc12	45.4% (active)
Cc1nn(-c2cccc(C(F)(F)F)c2)c(Cl)c1/C=N/Nc1cccc(C(=O)O)c1	17.9% (active)
O=C(NN=C1c2ccccc2-c2ccccc21)c1ccccc1	0% (inactive)
COc1cccc(NC(=O)c2cncs2)c1	-22.6% (inactive)
COc1ccc(C(=O)c2oc3ccccc3c2N)cc1	-8.5% (inactive)
Nc1nc2c(s1)CCc1c-2cnn1-c1ccccc1	-29.6% (inactive)
CCOC(=O)NC(=O)/C(C#N)=N\Nc1ccc(Cl)cc1	-17.6% (inactive)
Cc1cc(C)nc(NS(=O)(=O)c2ccc(NC(=O)Cc3ccccc3)cc2)n1	-11.1% (inactive)
CC(=O)Nc1ccccc1C(=O)C(=O)Nc1ccccc1	-23.5% (inactive)
O=C(O)Cc1cc(I)c(Oc2ccc(O)c(I)c2)c(I)c1	93.7% (active)
CC(Oc1ccccc1F)C(=O)NC1CCS(=O)(=O)C1 (configuration not stated)	-17.8% (inactive)
CC(=O)c1ccc2c3c(cccc13)CC2	-12.7% (inactive)
CC(C)(C)c1ccc(C(=O)NC(=S)N2CCCC2)cc1	-7.6% (inactive)
Cc1ccc(NC(=O)CN2C(=O)S/C(=C\c3ccc(-c4cccc(C(=O)O)c4C)o3)C2=O)cc1	-27% (inactive)

Compound	activity change, less the hit threshold
CCc1nnc(NC(=O)c2cccc(C(=O)Nc3nnc(CC)s3)n2)s1	-22.2% (inactive)
COc1ccc(NC(=O)c2ccc(NC3=NC4CS(=O)(=O)CC4S3)cc2)cc1 (configuration not stated)	-19.9% (inactive)
COc1ccccc1NC(=O)C(=O)NNC(=O)COc1ccc2ccccc2c1	93.1% (active)
S=c1nn[nH]n1C12CC3CC(CC(C3)C1)C2	21.6% (active)
O=C(CSc1ccccc1)N1CCN(S(=O)(=O)c2cccs2)CC1	-6.8% (inactive)
COc1ccc(NC(=O)C(=O)NNC(=O)COc2ccc(Cl)cc2)c(OC)c1	15.6% (active)
O=c1[nH]c(C(Cl)(Cl)Cl)nc2ccc3ccccc3c12	15.1% (active)
O=C(NC(=S)NCc1ccc(-c2nc3ccccc3s2)cc1)c1ccco1	-16% (inactive)
O=C1NC2(CCCCCC2)C(=O)N1Cc1ccccc1	-17.6% (inactive)
O=c1c(Cc2ccccc2)c(O)nc2n1CCCS2	-10.3% (inactive)
Cc1cc(OCCN2CCCCCC2)ccc1[N+](=O)[O-]	-19.9% (inactive)
O=C(NC(=S)N1CCN(c2ccccc2)CC1)c1c(F)cccc1F	-2.6% (inactive)
CCCN1C(=O)/C(=C/c2ccc3c(c2)OCO3)NC1=S	-10.1% (inactive)
CCOC(=O)c1sc(NC(=S)NC(=O)c2ccccc2)nc1C	-3.4% (inactive)
Cc1cc(C)c(NC(=O)C2CC3CCC2C3)c(C)c1 (configuration not stated)	75.9% (active)
O=C(O)C/C(=C\c1cc(Br)cs1)c1nc2ccccc2o1	-8.4% (inactive)
O=C1OC(/C=C/c2ccccc2)=NC/1=C/c1ccco1	-29% (inactive)
Nc1cccc2c1C(=O)N(CC(=O)NC13CC4CC(CC(C4)C1)C3)C2=O	-18.4% (inactive)
COc1cccc(C(=O)NNC(=O)C(=O)Nc2cccc3ccccc23)c1	59.7% (active)
O=C(Cc1ccc(Cl)cc1)Nc1cccc(-c2nnc(-c3ccco3)o2)c1	-13.4% (inactive)
N#C/C(=N\Nc1ccccc1F)c1nc(-c2ccccc2)cs1	-27.5% (inactive)

Compound	activity change, less the hit threshold
Cc1ccc(NC(=S)NC(=O)c2cncc(Br)c2)cc1Cl	-17.8% (inactive)
Cc1ccc(C)n1-n1c(C)nc2scc(-c3ccccc3)c2c1=O	-30.9% (inactive)
O=C(O)c1ccc(N=NNc2cccc([N+](=O)[O-])c2)cc1	2.2% (active)
O=C(COC(=O)c1cc(NS(=O)(=O)c2cccs2)ccc1O)Nc1cc(Cl)ccc1Cl	-5.6% (inactive)
CCCNc1c(NS(=O)(=O)c2cccc(C#N)c2)c(=O)oc2ccccc12	-15.8% (inactive)
Cc1cc(C)cc(-n2c(C)cc(/C=N/NC(=O)CN(c3c(C)cccc3C)S(C)(=O)=O)c2C)c1	-19.4% (inactive)
CCc1c(C)sc(NC(=O)CN2CCN(C(=O)c3ccco3)CC2)c1C(=O)OC	16.7% (active)
Cc1ccc2c(c1)c1nnc(SCC(=O)Nc3ccc(N(C)C)cc3)nc1n2CC(=O)O	-16.6% (inactive)
COc1ccccc1C(=O)NNC(=O)C(=O)Nc1ccc(C)cc1	132% (active)
CCSc1nc(=S)cc(C)[nH]1	48.7% (active)
CCCN1CCN(CCCNC(=O)Cn2nc(C)n3c(cc4cc(OC)ccc43)c2=O)CC1	-25.2% (inactive)
COC(=O)C1=C(C)NC2=C(C(=O)CCC2)C1c1ccc(-c2ccsc2C(=O)OC)o1 (configuration not stated)	53.7% (active)
CCCn1nnnc1NC(=O)c1cc(Cl)ccc1Cl	-33.4% (inactive)
COC(=O)Cn1c(=O)c(=O)n(CC(=O)OC)c2ccccc21	-18.3% (inactive)
CCOc1ccccc1NC(=O)C(=O)CC(=O)c1ccc(OC)cc1	-5.2% (inactive)
N#Cc1c(N)c(C(=O)c2ccccc2)n2ccccc12	-16.1% (inactive)
C=CCSC1=C(C#N)C(c2ccccc2)CC(=O)N1 (configuration not stated)	-23.3% (inactive)
O=C(COc1ccccc1)Nc1ccc(S(=O)(=O)Nc2ccccn2)cc1	-14.4% (inactive)
CC(C)(C)c1ccccc1NC(=S)NC1CCCC1	-7.6% (inactive)
O=C(C1CC1)N1N=C(c2ccccc2)CC1(O)C(F)(F)C(F)(F)F (configuration not stated)	-22.1% (inactive)

Reference: PubChem BioAssay AID1942 (Johns Hopkins Ion Channel Center, 2009)
